Results from PubChem BioAssay.
The source made the active and inactive calls.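 Rule for the calls: active = Her2 level under about 52% in both replicate screens, with viability over 70% of control (limit read from the data); inconclusive = Her2 under the limit in one screen only, or viability under 70%; inactive = Her2 level above the set limit.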

Tested on: not listed separately
Assay: reducers of endogenous Her2 protein level, primary screen, SKBR3 breast tumor cells, AlphaScreen, ATP viability (AID 461);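 for Her2 level: lower value means less Her2 protein in the cells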;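 for viability: percent of carrier control wells set as 100% viability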
Conditions: 18-24 h, measured here: SKBR3 viability, ATP luminescence, at 10 µM
With Cc1nnc2n(-c3ccc(Cl)cc3)c(=O)c3c4c(sc3n12)CN(C)CC4 the viability was 84%. In the case of O=c1oc2c3c4c(cc2s1)CCCN4CCC3, the viability is reported as 89%. Compound Cc1cc(C)n2nc(SCc3nc4ccccc4[nH]3)nc2n1 has a viability of 87.5%. Compound Cc1cc(C)cc(N(CC(=O)Nc2cccc(C)n2)S(=O)(=O)c2c(C)noc2C)c1 has a viability of 88.5%. For COc1cccc(C2C3=C(N=C4SCC(=O)N42)c2ccccc2CC3)c1OC (stereo not given), the viability was 103%. In the case of O=C(Cn1nc(Cc2ccncc2)c2ccccc2c1=O)N1CCN(C(=O)c2ccco2)CC1, the viability is reported as 98.5%. O=C(Nc1c(C(=O)NCc2ccco2)cnn1-c1ccccc1)c1ccc(F)cc1 gave a viability of 95.5%. Work on Cc1nc2ccc(S(=O)(=O)NC(C(=O)Nc3nccs3)C(C)C)cc2s1 (stereo not given) yielded a viability of 87%. Cn1nnnc1SCC(=O)N1CCN(c2ccccc2)CC1 gave a viability of 94.5%. Compound COc1cc2c(cc1OC)-c1nnc(C)n1C1(CCCC1)C2 has a viability of 87%. CS(=O)(=O)N(Cc1ccco1)CC(O)Cn1c2ccccc2c2ccccc21 (stereo not given) gave a viability of 93.5%. Compound COc1cccc(C2=NOC(C(=O)N3CCc4ccccc4C3)C2)c1 (stereo not given) has a viability of 87%. In the case of O=C(CC1Oc2ccccc2NC1=O)NCCCN1CCOCC1 (stereo not given), the viability is reported as 106%. CCOC(=O)N1CCN(C(=O)c2ccc(CS(=O)(=O)c3c(Cl)cccc3Cl)o2)CC1 gave a viability of 114%. With CCn1cc(SCC(=O)Nc2cc(C)on2)c2ccccc21 the viability was 110%. For COc1ccccc1N1CCN(C(=O)N2CCOCC2)CC1, the viability was 107%. O=C(CSc1nnc2ccccn12)c1ccccc1 showed a viability of 99%. CCOc1ccc(N(CC(=O)OC)S(=O)(=O)c2ccc(OC)c(OC)c2)cc1 gave a viability of 108%. Work on CCCCSc1nc(CCC)cc(=O)[nH]1 yielded a viability of 86.5%. In the case of O=C(CN1CCN(Cc2ccccc2F)C1=O)NCc1cccnc1, the viability is reported as 94.5%. COc1ccc(OC)c(C(=O)c2ccc(C(=O)O)cc2)c1 gave a viability of 120%. In the case of Cc1ccc(C)n1-n1c(C)nc2sc(-c3ccccc3)cc2c1=O, the viability is reported as 89%. With CCn1c(C(=O)N2CCC(C(=O)N3CCN(c4ccccn4)CC3)CC2)cc2sccc21 the viability was 95%. In the case of C=CCSc1nc(N)c2c(C)c(C)sc2n1, the viability is reported as 98.5%. For COc1ccc(OCCSc2nc3ccccc3n2CC(=O)O)cc1, the viability was 92.5%. For Cc1nnc(SCC(=O)NCc2ccccc2)s1, the viability was 97.5%. For Clc1ccc(SCCCCn2ccnc2)cc1, the viability was 90.5%. Work on CC1(C)Oc2ccc3ccc(=O)oc3c2C(N2CCCCC2)C1O (stereo not given) yielded a viability of 103%. Compound CSCCC(N=CC1=C(O)CC(C)(C)CC1=O)C(=O)O (stereo not given) has a viability of 100%. COc1ccc(C)cc1NC(=O)C1CCN(S(=O)(=O)c2cccc3cccnc23)CC1 showed a viability of 80.5%. Work on CCOc1ccc(-c2nnc(SCC(=O)N3CCN(c4ccccc4)CC3)o2)cc1 yielded a viability of 103%. CCCOc1ccc2ccccc2c1/C=N/n1cnnc1 gave a viability of 93%. With O=C(Cn1cc2c(n1)CCCCC2)N1CCc2ccccc21 the viability was 85.5%. CCn1cc(C(=O)N2CCOCC2)c(=O)c2cc(S(=O)(=O)N(C)C3CCCCC3)ccc21 showed a viability of 84%. COCCn1c(SCC(=O)Nc2ccc3c(c2)OCCO3)nc2c(c1=O)SC(C)C2 (stereo not given) gave a viability of 95%. In the case of CC(C)CCN(C)C1CCN(S(=O)(=O)c2ccc(F)cc2)CC1, the viability is reported as 87%. Work on COc1ccccc1-n1c(=O)[nH]c2c(C(N)=O)nc(-c3cccnc3)nc21 yielded a viability of 82.5%. For Cn1c(/C=N/n2cnnc2)nc2ccccc21, the viability was 100%. In the case of CN1CCN(CCCNC(=O)Cn2ncc3c4ccccc4n(C)c3c2=O)CC1, the viability is reported as 84%. Work on CCOc1ccc(N(CC(=O)NCc2ccco2)S(=O)(=O)c2ccc(OC)c(OC)c2)cc1 yielded a viability of 79%.

Target: Receptor tyrosine-protein kinase erbB-2 (Homo sapiens) (UniProt P04626)
Sequence (P04626 whole entry, looked up): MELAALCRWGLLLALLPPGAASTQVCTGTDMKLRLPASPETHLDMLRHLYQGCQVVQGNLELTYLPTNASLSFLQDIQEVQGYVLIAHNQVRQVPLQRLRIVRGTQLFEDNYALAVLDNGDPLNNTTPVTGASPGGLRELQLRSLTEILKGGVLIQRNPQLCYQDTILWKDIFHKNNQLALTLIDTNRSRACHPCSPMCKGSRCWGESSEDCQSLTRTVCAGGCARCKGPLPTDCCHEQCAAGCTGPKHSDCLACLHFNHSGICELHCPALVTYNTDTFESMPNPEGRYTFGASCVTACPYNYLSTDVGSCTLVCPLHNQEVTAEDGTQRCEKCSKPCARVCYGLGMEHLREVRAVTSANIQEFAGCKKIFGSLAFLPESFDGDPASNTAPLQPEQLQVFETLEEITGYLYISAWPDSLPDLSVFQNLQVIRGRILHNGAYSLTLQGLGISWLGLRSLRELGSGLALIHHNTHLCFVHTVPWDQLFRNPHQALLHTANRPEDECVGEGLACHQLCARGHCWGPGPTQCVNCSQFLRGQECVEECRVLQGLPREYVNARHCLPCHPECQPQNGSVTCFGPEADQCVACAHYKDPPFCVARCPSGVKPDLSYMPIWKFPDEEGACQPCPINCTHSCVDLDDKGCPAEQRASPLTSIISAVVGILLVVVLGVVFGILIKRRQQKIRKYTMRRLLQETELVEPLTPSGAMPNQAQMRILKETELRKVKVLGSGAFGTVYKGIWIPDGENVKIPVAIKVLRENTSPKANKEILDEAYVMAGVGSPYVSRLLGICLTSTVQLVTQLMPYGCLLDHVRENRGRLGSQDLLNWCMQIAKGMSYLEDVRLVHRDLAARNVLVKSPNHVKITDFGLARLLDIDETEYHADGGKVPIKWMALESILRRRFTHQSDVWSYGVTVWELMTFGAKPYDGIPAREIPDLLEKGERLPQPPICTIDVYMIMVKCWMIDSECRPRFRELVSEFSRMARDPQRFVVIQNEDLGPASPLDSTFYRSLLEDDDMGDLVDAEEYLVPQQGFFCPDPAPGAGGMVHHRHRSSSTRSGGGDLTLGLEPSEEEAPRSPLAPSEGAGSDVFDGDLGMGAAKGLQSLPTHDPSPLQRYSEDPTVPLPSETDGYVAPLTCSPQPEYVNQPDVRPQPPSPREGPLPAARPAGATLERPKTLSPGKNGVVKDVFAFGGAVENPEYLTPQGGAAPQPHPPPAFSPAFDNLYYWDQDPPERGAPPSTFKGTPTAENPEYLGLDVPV
Assay: as above
Conditions: 18-24 h, at 10 µM, stronger effect = lower value
For Cc1nnc2n(-c3ccc(Cl)cc3)c(=O)c3c4c(sc3n12)CN(C)CC4, the Her2 level was 98% (inactive). In the case of O=c1oc2c3c4c(cc2s1)CCCN4CCC3, the Her2 level is reported as 86% (inactive). In the case of Cc1cc(C)n2nc(SCc3nc4ccccc4[nH]3)nc2n1, the Her2 level is reported as 81% (inactive). In the case of Cc1cc(C)cc(N(CC(=O)Nc2cccc(C)n2)S(=O)(=O)c2c(C)noc2C)c1, the Her2 level is reported as 97% (inactive). With COc1cccc(C2C3=C(N=C4SCC(=O)N42)c2ccccc2CC3)c1OC (stereo not given) the Her2 level was 115% (inactive). In the case of O=C(Cn1nc(Cc2ccncc2)c2ccccc2c1=O)N1CCN(C(=O)c2ccco2)CC1, the Her2 level is reported as 110% (inactive). In the case of O=C(Nc1c(C(=O)NCc2ccco2)cnn1-c1ccccc1)c1ccc(F)cc1, the Her2 level is reported as 116% (inactive). For Cc1nc2ccc(S(=O)(=O)NC(C(=O)Nc3nccs3)C(C)C)cc2s1 (stereo not given), the Her2 level was 93% (inactive). In the case of Cn1nnnc1SCC(=O)N1CCN(c2ccccc2)CC1, the Her2 level is reported as 122% (inactive). For COc1cc2c(cc1OC)-c1nnc(C)n1C1(CCCC1)C2, the Her2 level was 105% (inactive). With CS(=O)(=O)N(Cc1ccco1)CC(O)Cn1c2ccccc2c2ccccc21 (stereo not given) the Her2 level was 71.5% (inactive). In the case of COc1cccc(C2=NOC(C(=O)N3CCc4ccccc4C3)C2)c1 (stereo not given), the Her2 level is reported as 92.5% (inactive). With O=C(CC1Oc2ccccc2NC1=O)NCCCN1CCOCC1 (stereo not given) the Her2 level was 100% (inactive). With CCOC(=O)N1CCN(C(=O)c2ccc(CS(=O)(=O)c3c(Cl)cccc3Cl)o2)CC1 the Her2 level was 128% (inactive). With CCn1cc(SCC(=O)Nc2cc(C)on2)c2ccccc21 the Her2 level was 84% (inactive). With COc1ccccc1N1CCN(C(=O)N2CCOCC2)CC1 the Her2 level was 87% (inactive). In the case of O=C(CSc1nnc2ccccn12)c1ccccc1, the Her2 level is reported as 88% (inactive). With CCOc1ccc(N(CC(=O)OC)S(=O)(=O)c2ccc(OC)c(OC)c2)cc1 the Her2 level was 122% (inactive). With CCCCSc1nc(CCC)cc(=O)[nH]1 the Her2 level was 118% (inactive). For O=C(CN1CCN(Cc2ccccc2F)C1=O)NCc1cccnc1, the Her2 level was 94.5% (inactive). For COc1ccc(OC)c(C(=O)c2ccc(C(=O)O)cc2)c1, the Her2 level was 107% (inactive). In the case of Cc1ccc(C)n1-n1c(C)nc2sc(-c3ccccc3)cc2c1=O, the Her2 level is reported as 106% (inactive). For CCn1c(C(=O)N2CCC(C(=O)N3CCN(c4ccccn4)CC3)CC2)cc2sccc21, the Her2 level was 108% (inactive). With C=CCSc1nc(N)c2c(C)c(C)sc2n1 the Her2 level was 70.5% (inactive). In the case of COc1ccc(OCCSc2nc3ccccc3n2CC(=O)O)cc1, the Her2 level is reported as 108% (inactive). For Cc1nnc(SCC(=O)NCc2ccccc2)s1, the Her2 level was 110% (inactive). With Clc1ccc(SCCCCn2ccnc2)cc1 the Her2 level was 113% (inactive). For CC1(C)Oc2ccc3ccc(=O)oc3c2C(N2CCCCC2)C1O (stereo not given), the Her2 level was 94% (inactive). In the case of CSCCC(N=CC1=C(O)CC(C)(C)CC1=O)C(=O)O (stereo not given), the Her2 level is reported as 139% (inactive). For COc1ccc(C)cc1NC(=O)C1CCN(S(=O)(=O)c2cccc3cccnc23)CC1, the Her2 level was 94.5% (inactive). With CCOc1ccc(-c2nnc(SCC(=O)N3CCN(c4ccccc4)CC3)o2)cc1 the Her2 level was 96% (inactive). For CCCOc1ccc2ccccc2c1/C=N/n1cnnc1, the Her2 level was 91% (inactive). For O=C(Cn1cc2c(n1)CCCCC2)N1CCc2ccccc21, the Her2 level was 95.5% (inactive). In the case of CCn1cc(C(=O)N2CCOCC2)c(=O)c2cc(S(=O)(=O)N(C)C3CCCCC3)ccc21, the Her2 level is reported as 89% (inactive). For COCCn1c(SCC(=O)Nc2ccc3c(c2)OCCO3)nc2c(c1=O)SC(C)C2 (stereo not given), the Her2 level was 110% (inactive). With CC(C)CCN(C)C1CCN(S(=O)(=O)c2ccc(F)cc2)CC1 the Her2 level was 104% (inactive). In the case of COc1ccccc1-n1c(=O)[nH]c2c(C(N)=O)nc(-c3cccnc3)nc21, the Her2 level is reported as 88.5% (inactive). For Cn1c(/C=N/n2cnnc2)nc2ccccc21, the Her2 level was 78% (inactive). For CN1CCN(CCCNC(=O)Cn2ncc3c4ccccc4n(C)c3c2=O)CC1, the Her2 level was 129% (inactive). In the case of CCOc1ccc(N(CC(=O)NCc2ccco2)S(=O)(=O)c2ccc(OC)c(OC)c2)cc1, the Her2 level is reported as 85% (inactive).
